hDAT+cocaine = human DAT dopamine uptake with cocaine, either direction. actives 1.3% (n = 110,000). B-score at 10 µM. LLC-PK1 hDAT cells, [14C]-dopamine uptake with cocaine IC80; actives deviate in either direction. Q01959;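 active = Z score or B-score, a plate-position-corrected score, falls beyond the plate's 99.7% confidence bounds, in either direction; inactive = both scores lie inside the 99.7% bounds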
M1 antag = M1 muscarinic receptor (rat) antagonism; P08482; CHO-M1 cells, Fluo-4 calcium, ACh EC80 antagonist mode; active compounds read low; B-score at 10 µM; actives 3.4% (n = 64,000); AID 628;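 active = calcium fluorescence response, raw or row-and-column corrected B-score, differing from the plate sample mean either way at a set confidence level, mostly lower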
Target sequence (P08482 whole entry, looked up): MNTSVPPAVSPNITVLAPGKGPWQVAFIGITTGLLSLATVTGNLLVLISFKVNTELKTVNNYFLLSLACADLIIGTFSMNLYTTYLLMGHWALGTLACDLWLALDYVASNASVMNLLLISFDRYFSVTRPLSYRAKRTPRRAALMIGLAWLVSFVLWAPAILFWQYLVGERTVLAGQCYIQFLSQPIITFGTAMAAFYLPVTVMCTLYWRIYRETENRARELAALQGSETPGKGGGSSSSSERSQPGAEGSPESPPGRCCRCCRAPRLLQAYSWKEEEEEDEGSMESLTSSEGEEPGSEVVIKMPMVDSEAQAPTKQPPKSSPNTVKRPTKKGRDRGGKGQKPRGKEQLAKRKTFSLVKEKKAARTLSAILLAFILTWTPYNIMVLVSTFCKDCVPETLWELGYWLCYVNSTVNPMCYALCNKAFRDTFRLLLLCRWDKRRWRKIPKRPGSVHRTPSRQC
D1 allo mod = allosteric modulators of human D1 dopamine receptor; HEK293 D1, CRE-luciferase, dopamine EC30 potentiation; actives deviate in either direction; P21728; actives 5.9% (n = 58,000); B-score at 10 µM;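 active = luminescence count or its row- and column-corrected plate score outside the 99.7% band of the plate's sample wells, on either side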
FXIIa mix inh = inhibitors of human coagulation factor XIIa, pooled mixtures. P00748. purified FXIIa, fluorogenic substrate. inhibition, % at 5 µM. actives 0.2% (n = 62,000). AID 684
M1 ag = agonists of M1 muscarinic receptor | CHO-M1 cells, Fluo-4 calcium fluorescence, agonist mode; active compounds read high | B-score at 10 µM | actives 3% (n = 64,000) | AID 626;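 active = fluorescence rise, raw or as B-score row- and column-corrected plate score, outside the 99.7% band of its plate's samples, either direction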
FXIa mix inh = blocks human factor XIa in pooled compound mixtures. P03951. purified FXIa, fluorogenic substrate. inhibition, % at 5 µM. actives 0.19% (n = 62,000). AID 680;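 note: each value is inhibition by a whole ten-compound pool holding the compound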
Each line names hits and unclear results; the compound was inactive in the other large screens. This is a sample that favours compounds with a hit; in the whole collection about 7.4% have one here. Cut-off read from the data, not from the text of the source, unless noted: active = inhibition above about 20% (passing the limit was not always enough); inactive = the rest.

COC(=O)c1ccccc1NC(=S)NC(NC(=O)c1ccccc1[N+](=O)[O-])C(Cl)(Cl)Cl (stereo not given)	none (no result: M1 antag, D1 allo mod, FXIIa mix inh, M1 ag, FXIa mix inh)
Cc1cccc(C(=O)N/N=C/c2ccc(OCC(=O)N3CCCCC3)cc2)c1	hDAT+cocaine 2.2 (no result: M1 antag, D1 allo mod, FXIIa mix inh, M1 ag, FXIa mix inh)
CCOC(=O)Cc1csc(NC(=O)COc2ccccc2)n1	none
CNc1ccccc1-c1nc2ccccc2n(C)c1=O	none (no result: D1 allo mod, FXIIa mix inh, FXIa mix inh)
COc1ccc(C)cc1-n1nnnc1SCc1nc2ccccc2s1	none (no result: hDAT+cocaine)
COc1ccc(CC(=O)Nc2cccc(-c3nnc(-c4ccccc4)o3)c2)cc1OC	hDAT+cocaine 2.7
O=C(c1nn(Cc2ccccc2)c(=O)c2ccccc12)N1CCN(C/C=C/c2ccccc2)CC1	hDAT+cocaine 4 (no result: M1 antag, D1 allo mod, FXIIa mix inh, M1 ag, FXIa mix inh)
O=C(Nc1nsc(-c2ccccc2)n1)c1cccs1	D1 allo mod -4.4
COc1ccc(C2C(C#N)=C3NC(=O)c4c(sc5c4CCCCC5)N3C3=C2C(=O)CC(C)(C)C3)cc1 (stereo not given)	hDAT+cocaine 2.3 (no result: M1 antag, D1 allo mod, FXIIa mix inh, M1 ag, FXIa mix inh)
Cc1ccc2c(CC(=O)OCc3csc(C)n3)coc2c1	hDAT+cocaine -7.4
O=C(On1c(-c2ccccc2)nc2ccccc2c1=O)c1ccco1	D1 allo mod -3.4 (no result: M1 antag, M1 ag)
CCCCC(CC)Cn1c2nc3ccccc3nc2c2c(=N)oc(C)nc21 (stereo not given)	none (no result: hDAT+cocaine)
Nc1nc2c3ccccc3nc(C3CC3)n2n1	none (no result: M1 antag, D1 allo mod, M1 ag)
O=C1c2ccccc2C(=O)N1CC(=O)N1c2ccccc2Sc2ccccc21	none (no result: M1 antag, D1 allo mod, FXIIa mix inh, M1 ag, FXIa mix inh)
COc1cccc(CNC(=O)Nc2cccs2)c1	D1 allo mod -3.4 (no result: M1 antag, M1 ag)
CCOC(=O)N1CCC(NC(=O)c2ccc3c(c2)sc2nc(-c4cccc(OC)c4)cn23)CC1	D1 allo mod -2.6 (no result: hDAT+cocaine)
CCN1CCN(Cc2ccc(NC(=O)c3ccc(C)c(NC(=O)c4csc(-c5ccncc5)n4)c3)cc2C(F)(F)F)CC1	hDAT+cocaine 1.8 (no result: M1 antag, D1 allo mod, FXIIa mix inh, M1 ag, FXIa mix inh)
Cc1noc(C)c1CSc1nnc(-c2ccccc2)n1N	hDAT+cocaine -8.6 (no result: M1 antag, D1 allo mod, FXIIa mix inh, M1 ag, FXIa mix inh)
CCNc1nc(NC(C)C)nc(N(C#N)C(C)C(=O)N(C)C)n1 (stereo not given)	none (no result: D1 allo mod)
CCCC(=O)Nc1ccc(-c2nc3cc(C)c(C)cc3o2)cc1	D1 allo mod -2.4
CCCC1CC(=O)OC1(C)C(=O)CSc1n[nH]c(-c2ccccc2)n1 (stereo not given)	none (no result: D1 allo mod)
CCOC(=O)c1c(NC(=O)CSc2nnc(C)s2)sc2c1CCC(CC)C2 (stereo not given)	hDAT+cocaine 2.2 (no result: M1 antag, D1 allo mod, FXIIa mix inh, M1 ag, FXIa mix inh)
COc1ccc(C(=O)Cn2c(N3CCOCC3)nc3ccccc32)cc1OC	D1 allo mod -3 (no result: hDAT+cocaine)
COc1ccc2nc(NC(=O)C3COc4ccccc4O3)sc2c1 (stereo not given)	D1 allo mod -4.8
Cc1nn(CCC#N)c(NC(=O)c2ccc(Cl)cc2Cl)c1P(=O)(Nc1ccc([N+](=O)[O-])cc1)N1CCOCC1 (stereo not given)	hDAT+cocaine -6.5 (no result: M1 antag, D1 allo mod, FXIIa mix inh, M1 ag, FXIa mix inh)
Cc1ccccc1C(=O)N1CCN(c2ncnc3c2cnn3-c2ccccc2)CC1	hDAT+cocaine -5.3 (no result: M1 antag, D1 allo mod, FXIIa mix inh, M1 ag, FXIa mix inh)
CCOC(=O)N1CCC(NC(=O)CCC(=O)N2CCOc3ccc(C)cc32)CC1	M1 antag 3.3
Cc1cc(=O)oc(C)c1C(=O)NCCNC(=O)c1c(C)cc(=O)oc1C	none (no result: FXIIa mix inh, FXIa mix inh)
O=c1c(-c2nc3ccccc3s2)cccn1Cc1ccc(Cl)c(Cl)c1	none (no result: M1 antag, D1 allo mod, FXIIa mix inh, M1 ag, FXIa mix inh)
CCOc1cccc(C(=O)NC(=S)Nc2ccc(N3CCCC3)cc2)c1	hDAT+cocaine 0.76 (no result: M1 antag, D1 allo mod, FXIIa mix inh, M1 ag, FXIa mix inh)
CCCc1cc(N2CCCC(C(=O)Nc3cc(Cl)ccc3OC)C2)n2ncnc2n1 (stereo not given)	none (no result: hDAT+cocaine)
CC(C)NC(=O)c1ccccc1NC(=O)Cc1ccc(Cl)cc1	none (no result: M1 antag, D1 allo mod, FXIIa mix inh, M1 ag, FXIa mix inh)
CCOC(=O)C1CCCN(C(=O)CSc2nccn2C)C1 (stereo not given)	hDAT+cocaine -3 (no result: D1 allo mod)
COc1ccc(C(=O)N2CCCC(c3nc(-c4cc(OC)c(OC)c(OC)c4)no3)C2)cc1 (stereo not given)	none
CCOC(=O)c1[nH]c2cc(OC)c(OC)cc2c1NC(=O)c1ccc2c(c1)OCO2	none (no result: D1 allo mod)
CCOc1ccc2nc(-c3ccccc3)[nH]c2c1	none
CCOc1ccc(NC(=O)CN2CCC(NC(=O)C3CCCCC3)CC2)cc1	none (no result: hDAT+cocaine)
CCOC(=O)c1cc2c(=O)n3cccc(C)c3nc2n(CCc2ccccc2)c1=N	none (no result: hDAT+cocaine)
CCCCCCNC(=O)N[C@@H](C(=O)NCCC[C@H]1CN2C(=NC[C@@H]2Cc2ccccc2)N1CCc1cccc(OC)c1)C(C)C	hDAT+cocaine -3 (no result: M1 antag, D1 allo mod, FXIIa mix inh, M1 ag, FXIa mix inh)

Bioassay records from PubChem.
